# Compound activity: PubChem, Broad Institute
# Hits are enriched below; roughly 1.5% of the tested compounds scored in any of these assays.
# AF4-AF9 inh: blocks AF4 peptide binding to human AF9; P42568; AID 651704; 350,000 tested, 0.47% active; inhibition, % at 10 µM; AlphaScreen, biotin-AF4 peptide binding to FLAG-AF9;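 active = every replicate reaching a set inhibition limit, whatever the replicate mean, cut at about 25% in these data; inconclusive = mean inhibition reaches that limit but some replicates miss it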;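 note: 0% = plate neutral control median and 100% = total signal loss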
# NSD2 inh: inhibitors of human histone methyltransferase NSD2; O96028; NSD2 peptide methylation, AlphaScreen, 120 min; inhibition, % at 12.5 µM; 310,000 tested, 0.54% active; AID 743445; in the data active = inhibition above about 50%
# RAD52 anneal inh: RAD52 (human) annealing inhibition | recombinant RAD52 DNA annealing, FRET fluorescence | inhibition, % at 18.7 µM | 360,000 tested, 0.46% active;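 active = every replicate showing at least 50% inhibition; inconclusive = mean inhibition at least 50% but not in every replicate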
# Target sequence (P43351 whole entry, looked up): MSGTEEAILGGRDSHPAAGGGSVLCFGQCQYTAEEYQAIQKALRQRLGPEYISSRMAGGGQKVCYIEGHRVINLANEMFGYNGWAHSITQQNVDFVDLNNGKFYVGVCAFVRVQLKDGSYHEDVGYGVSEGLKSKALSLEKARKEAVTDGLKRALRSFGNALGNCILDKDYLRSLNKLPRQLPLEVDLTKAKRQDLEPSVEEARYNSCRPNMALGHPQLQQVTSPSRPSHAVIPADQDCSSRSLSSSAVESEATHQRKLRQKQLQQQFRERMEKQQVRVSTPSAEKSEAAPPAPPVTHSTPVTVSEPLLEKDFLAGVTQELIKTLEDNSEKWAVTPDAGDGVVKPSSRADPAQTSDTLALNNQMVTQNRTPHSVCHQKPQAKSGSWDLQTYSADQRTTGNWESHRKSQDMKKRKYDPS
# miR-122 sensor: blocks miR-122 activity in Huh7 sensor cells; 340,000 tested, 0.3% active; activation (reporter increase), % at 12.5 µM; Huh7 miR-122 Renilla luciferase sensor, 48 h; neutral wells = 0, positive control = 100; AID 602342;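 active = mean replicate activation score at least 90 and every replicate individually at or above 90; inconclusive = only one of the two criteria met; inactive = neither criterion met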;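 note: higher luciferase means less miR-122 activity so hits act as miR-122 inhibitors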
# CASP6 VEID inh: caspase-6 (human) enzyme inhibition; P55212; purified caspase-6, Z-VEID-R110 cleavage fluorescence; inhibition, % at 12.5 µM; 350,000 tested, 0.53% active; AID 686996;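 active = mean inhibition across replicates at least about 35%, with every replicate also reaching that limit, limit read from the data; inconclusive = only one of the two criteria met; inactive = neither criterion met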;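 note: 0% = median of neutral control wells and 100% = no fluorescence left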
# Target sequence (P55212 24-179 limits assumed): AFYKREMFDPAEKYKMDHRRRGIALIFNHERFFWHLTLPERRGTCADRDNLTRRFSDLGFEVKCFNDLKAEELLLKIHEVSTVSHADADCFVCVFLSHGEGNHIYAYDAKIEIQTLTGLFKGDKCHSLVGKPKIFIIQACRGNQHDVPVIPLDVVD
# Target sequence (P55212 194-293 limits assumed): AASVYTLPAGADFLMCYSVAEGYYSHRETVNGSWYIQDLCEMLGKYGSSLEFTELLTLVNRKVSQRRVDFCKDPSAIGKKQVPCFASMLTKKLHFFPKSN
# RAD52 DNA ctr: counter-screen for RAD52 inhibitors: DNA binding compounds | shares compounds with RAD52 anneal inh | Salmon sperm DNA/acridine orange FP displacement | AC50, µM | 1,000 tested, 8% active;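 active = fitted half-maximal concentration for signal loss at or below twice the highest dose tested, in every separate run, actives reach about 64 µM in these data; inconclusive = runs disagree, or flat partial signal loss, or poor fit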
# * marks the source's active call; other numbers are inactive results; i = inactive; u = inconclusive; x = no result given; [ ] = dose if it differs, or a comment.
SMILES,AF4-AF9 inh,NSD2 inh,RAD52 anneal inh,miR-122 sensor,CASP6 VEID inh,RAD52 DNA ctr
COc1ccc(S(=O)(=O)NNC(=O)c2cccs2)cc1,-1.3,-1.2,-4.0,x,-4.5,x
COc1ccccc1NC(=O)N1CC[C@H]2[C@@H]1c1cc(-c3ccc(F)cc3)ccc1N(C)[C@H]2CO,1.1,x,-10.2,5.1[16.7 µM],-1.8,x
O=C(C[C@@H]1C[C@@H]2c3cc(NC(=O)C4CCC4)ccc3O[C@@H]2[C@H](CO)O1)NCc1cccnc1,-14.3,x,3.7,4.4[16.7 µM],0.9,x
Cc1cc(C)c2nc(NCCCNC(=S)NCCCN(C)C)c(C#N)cc2c1,-2.4,12.0,94.4*,x,-69.0,i
O=C(C[n+]1ccccc1)N/N=C/c1ccco1,7.6,-4.4,50.3*,-1.2,-90.9,i
O=C(NCCCN1CCCC1)c1cc2c(Cl)nc3ccccc3c2s1,8.7,x,63.1*,-1.4,-33.4,42.3µM*
COc1ccc(NC(=O)N(C)C[C@H]2OCCCC[C@H](C)Oc3ccc(NS(=O)(=O)c4ccc(C)cc4)cc3C(=O)N([C@@H](C)CO)C[C@H]2C)cc1,-1.0,x,3.4,-1.3[16.7 µM],-0.7,x
CC(C)CC#Cc1ccc2c(c1)O[C@H](CN(C)C)[C@@H](C)CN([C@@H](C)CO)S2(=O)=O,6.7,x,25.6,46.9[16.7 µM],-4.9,x
O=C(CCN1CCCCC1)NCC[C@H]1CC[C@H](NC(=O)Cc2cccnc2)[C@H](CO)O1,13.1,x,38.1,1.0[16.7 µM],-0.5,x
CCCCCCCOC(=O)C[N+](C)(C)CCOC1CC2CCC1(C)C2(C)C (configuration not stated),12.7,2.7,85.4*,x,-44.0,i
Cc1c(CCOC(=O)c2ccc(Cl)cc2Cl)sc[n+]1CC(=O)c1ccccc1,9.1,26.4,36.7,x,0.6,x
COc1ccc(OC)c(/C=N/NC(=O)c2cc[n+](CC(=O)c3ccccc3)cc2)c1,6.8,9.2,56.6*,-0.3,-9.1,i
CCCCCCCCCCCCCCC(O)C[N+](C)(CCO)CCO (configuration not stated),6.6,-1.7,84.6*,-3.9,-193.2,u
COc1cc(COCC(O)CN2CCN(CCN3C(=O)c4cccc5cccc(c45)C3=O)CC2)cc(OC)c1OC (configuration not stated),2.8,5.2,84.7*,x,-2.8,i
CCCNc1nc(Cl)nc(NCc2cccnc2)n1,15.3,42.3,84.7*,x,-10.8,i
CC(=O)N1CC2(C1)[C@H](c1ccccc1)[C@@H](CO)N2Cc1cccc(Cl)c1,-1.6,x,-13.3,x,2.8,x
COc1cc2cc(-c3ccc(OC)c(OC)c3C)nc(N)c2cc1OC,12.7,7.5,61.1*,14.7,-2.9,i
COc1cc2ccccc2cc1C(=O)N(CCN(C)C)c1nc2ccc(Br)cc2s1,23.0,-3.3,50.8*,x,-3.8,i
COc1ccc(NS(=O)(=O)c2cc(NC(=O)Cc3c(F)cccc3Cl)ccc2OC)cc1,-6.6,-1.3,-14.8,u,-2.9,x
COc1cc2ccccc2cc1C(=O)N(CCN(C)C)c1nc2c(F)cc(F)cc2s1,u,-0.9,-3.0,-4.5,-0.8,x
Cc1noc(C)c1NC(=O)NCC[C@@H]1CC[C@H](NC(=O)c2ccc(F)cc2)[C@@H](CO)O1,-1.8,x,-4.7,x,-83.9,x
C[C@H](CO)N1C[C@H](C)[C@H](CN(C)S(=O)(=O)c2ccc(C#N)cc2)Oc2ncc(C#Cc3ccc(C(F)(F)F)cc3)cc2C1=O,-1.7,x,-22.9,x,2.8,x
C[C@@H]1CN([C@H](C)CO)C(=O)c2cc(NS(=O)(=O)c3ccc(Cl)cc3)ccc2O[C@@H](C)CCCCO[C@@H]1CN(C)C(=O)C1CCCCC1,2.8,x,15.7,19.2[16.7 µM],1.4,x
NCCCCc1ccc2ccc3cccc4ccc1c2c34,22.5,1.3,52.7*,x,-3.0,i
COc1cccc(/C=C2/Sc3ccc(C(=O)NCCN4CCCC4)cc3NC2=O)c1,37.5*,8.2,91.8*,-6.3,-202.8,i
SMILES,AF4-AF9 inh,NSD2 inh,RAD52 anneal inh,miR-122 sensor,CASP6 VEID inh,RAD52 DNA ctr
C[C@@H]1CN([C@@H](C)CO)C(=O)c2cc(NS(=O)(=O)c3ccc(F)cc3)ccc2O[C@@H](C)CCCCO[C@@H]1CN(C)Cc1ccccc1,5.5,x,18.6,-0.7[16.7 µM],-1.2,x
CC(=O)Nc1ccc(Nc2nnc(-c3ccc(C)c(S(N)(=O)=O)c3)c3ccccc23)cc1,0.2,3.3,-5.1,x,10.0,x
CCCN1C[C@@H](C)[C@H](OC)CN(C)C(=O)c2ccc(NC(=O)c3ccc(F)cc3)cc2OC[C@@H]1C,x,x,x,-0.7[16.7 µM],x,x
O=C(CN1CCOCCOCCOCC1)Nc1ccccc1,x,0.4,x,-5.5,x,x
Cc1cc(N2CCN(C)CC2)nc2ccc(NC(=S)NCc3cccs3)cc12,x,x,63.4*,7.0,-12.0,i
Cc1ccc2cc(C#N)c(NCCNC(=S)NCCCN(C)C)nc2c1C,6.2,8.0,100.4*,x,-67.7,i
Cc1cc(N2CCN(C)CC2)nc2ccc(NC(=S)NCCCN3CCN(C)CC3)cc12,4.4,6.8,82.2*,0.5,-65.5,i
Cc1ccc(OCC(=O)N2CCN(C(=O)Cc3ccccc3)CC2)cc1,x,-5.7,-16.7,x,-0.9,x
N#C/C(=C\c1ccc2c(c1)OCO2)C(N)=S,-10.7,-2.0,-6.7,-4.0,-1.0,x
C[C@H](CO)N1C[C@H](C)[C@H](CN(C)C(=O)CCC(F)(F)F)OCCCC[C@H](C)Oc2ccc(NC(=O)c3ccccc3)cc2C1=O,-8.1,x,10.6,4.7[16.7 µM],0.0,x
CCOc1cc2[nH]c(=S)n(Cc3ccc(C(=O)NCCN(CC)CC)cc3)c(=O)c2cc1OCC,-0.7,14.6,52.6*,-12.9,-13.6,i
C[C@@H]1CN([C@H](C)CO)C(=O)c2cc(NC(=O)c3ccccc3)ccc2O[C@@H](C)CCCCO[C@@H]1CN(C)S(=O)(=O)c1cccs1,x,x,x,13.1[16.7 µM],x,x
CC(=O)Nc1c(S(=O)(=O)c2ccccc2)c2nc3ccccc3nc2n1Cc1ccccc1,x,-2.4,x,61.6,x,x
Cc1noc(C)c1NC(=O)N[C@H]1C=C[C@@H](CC(=O)NCc2ccc(Cl)c(Cl)c2)O[C@@H]1CO,-2.8,x,-1.2,x,1.9,x
C[C@H]1CN([C@@H](C)CO)C(=O)Cc2cc(N(C)C)ccc2O[C@@H]1CN(C)Cc1ccncc1,2.8,x,-1.9,-6.1[16.7 µM],-0.3,x
C[C@@H]1CN([C@@H](C)CO)C(=O)c2cc(C#CCN(C)C)cnc2O[C@@H]1CN(C)Cc1ccc(-c2ccccc2)cc1,23.1,x,-7.9,-9.6[16.7 µM],-0.3,x
COCCNC(=S)Nc1ccc2nc(N3CCN(C)CC3)cc(C)c2c1,7.6,3.5,52.4*,3.3,-33.6,i
Cc1cccc(OCC(=O)Nc2ccc3c(c2)nc(CN2CCCCC2)n3C)c1,-8.9,0.0,66.7*,x,-13.9,i
COc1cc(OC)nc(Nc2nc(C(N)CCc3ccccc3)cs2)n1 (configuration not stated),6.2,4.4,62.3*,0.5,0.7,i
CCN1CCN(c2cc(C)c3cc(NC(=O)c4cc(OC)cc(OC)c4)ccc3n2)CC1,16.2,7.7,54.6*,-1.9,-27.2,i
Nc1c2ccccc2nc2ccccc12,-2.3,37.2,97.8*,-22.4,-5.0,32.7µM*
CO[C@H]1CN(C)C(=O)c2cc(NC(=O)c3cc(C)on3)ccc2OC[C@@H](C)N(C(=O)C2CC2)C[C@@H]1C,-0.7,x,-9.4,-0.9[16.7 µM],-0.6,x
